Data as given in PubChem BioAssay (NCATS).
Results filed as inconclusive are left out. A number with no mark means an inactive call. Calls of active or inactive are those of the source. Calls follow the shape of the full dose curve.

Biological target: Retinoic acid receptor RXR-alpha (Homo sapiens) (UniProt P19793)
Assay: qHTS assay for small molecule agonists of retinoid X receptor alpha signaling (AID 588544)
Details: HEK293T RXRa-UAS-bla, beta-lactamase reporter, 18 h; series mostly up to 76.7 µM; activation: at the top concentration
Excerpt: NIH Chemical Genomics Center [NCGC] U.S. Environmental Protection Agency [EPA] National Institutes of Environmental Health Sciences [NIEHS] National Toxicology Program [NTP] NCGC Assay Overview The Retinoid X receptor (RXR), a nuclear hormone receptor is expressed in liver, spleen, placenta, epidermis, central nervous system. These receptors are able to form homo and heterodimers with other nuclear receptors and due to this heterodimerizing ability, RXR functions as master regulators producing diverse physiological effects. Three subtypes of RXR exist; alpha, beta and gamma. Retinoid X receptor alpha (RXR-alpha) has potential roles in metabolic signaling pathways, skin alopecia, dermal cysts, cardiac development, insulin sensitization etc. Therefore screening environmental chemicals on RXR-alpha signaling can be used for the studies focused on such therapeutic applications.
NCGC Assay Protocol Summary Using a beta-lactamase reporter-gene under control of Retinoid X receptor--alpha (RXR-alpha) response element, a cell-based assay [GeneBLAzer (RXR-alpha -UAS-bla assay developed by Invitrogen] was used to measure RXR-alpha ligands signaling. GeneBLAzer RXR-alpha -UAS-bla HEK293T cells were used with assay medium containing 2% charcoal-stripped FBS. The assay was performed in clear bottom black Greiner 1536-well plates. 9-cis-retinoic acid was used in the screen as the positive control. Library compounds were measured for their ability to stimulate the reporter gene activity. Compounds were screened in a titration series in 1536-well format. The fluorescence intensity (405 nm excitation, 460/530 nm emission) was measured using an EnVision plate reader. Data was normalized relative to 9-cis-retinoic acid control (500 nM, 100%), and DMSO only wells (basal, 0%). Concentration-response titration points for each compound were fitted to the Hill equation yielding concentrations of half-maximal stimulation (EC50) and maximal response (efficacy) values. qHTS protocol for RXR-alpha beta-lactamase assay in agonist mode [Step] [Parameter] [Value] [Description] 1. Reagent; 6 uL; 2500 cells/well 2. Incubation; 37 C for 4 hrs 3. Compounds; 23 nL; 0.59 nM to 92 uM 4. Controls (9-cis-retinoic acid); 23 nL, - One column with dose response, start 38 uM, 1:3 dilutions in duplicates - Final concentrations of 500 nM and 50 nM in two columns 5. Incubation; 37 C for 18 hrs 6. Detection reagent; 1 uL of CCF4-dye 7. Incubation; RT for 2 hrs 8. Detection; Fluorescence; Envision plate reader

Sequence of Retinoic acid receptor RXR-alpha (Homo sapiens) (P19793 whole entry, looked up): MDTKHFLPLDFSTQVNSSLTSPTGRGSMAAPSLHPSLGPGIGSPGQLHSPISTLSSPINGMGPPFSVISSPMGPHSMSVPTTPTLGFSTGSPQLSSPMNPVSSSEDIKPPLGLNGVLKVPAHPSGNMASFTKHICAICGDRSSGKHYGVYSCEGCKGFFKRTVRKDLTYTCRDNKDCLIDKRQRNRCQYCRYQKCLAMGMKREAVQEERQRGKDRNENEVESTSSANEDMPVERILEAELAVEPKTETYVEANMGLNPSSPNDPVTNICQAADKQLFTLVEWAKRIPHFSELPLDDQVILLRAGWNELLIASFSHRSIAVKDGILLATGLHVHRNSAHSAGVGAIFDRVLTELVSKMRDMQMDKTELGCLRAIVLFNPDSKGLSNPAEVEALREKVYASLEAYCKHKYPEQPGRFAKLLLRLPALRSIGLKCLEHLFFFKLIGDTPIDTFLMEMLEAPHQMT

Compound	outcome	activation [%]
O=C(O)CC(C(=O)O)C(CC(=O)O)C(=O)O (stereo not given)	inactive	–
CCCCCCCCO	inactive	–
Cc1ccc([N+](=O)[O-])cc1N	inactive	–
O=S(=O)(O)c1ccccc1	–	5.44
CCC(O)OC(O)CC (stereo not given)	inactive	–
COC(=O)c1ccc(C)cc1	inactive	–
COC(=O)c1ccc(C=O)cc1	inactive	–
OCCNCCO	inactive	–
c1ccc2c(c1)[nH]c1ccccc12	inactive	–
CCCCOCCO	inactive	–
C[Si](C)(C)O[Si](C)(C)O[Si](C)(C)C	–	25.4
CC(=O)OC/C=C(\C)CCC=C(C)C	inactive	–
C=Cc1ccccc1Cl	–	-0.332
CCO[Si](CCCN)(OCC)OCC	inactive	–
Nc1ccc(S(=O)(=O)O)cc1	inactive	–
O=C(O)c1ccccc1	–	2.13
C=CCc1ccc(OC)c(OC)c1	inactive	–
CC12CCC(CC1=O)C2(C)C (stereo not given)	inactive	–
CC1(C)CC(N=C=O)CC(C)(CN=C=O)C1 (stereo not given)	inactive	–
C=C(C)C1CC=C(C)C(O)C1 (stereo not given)	–	1.35

Compound	outcome	activation [%]
Nc1ccc(Cl)cc1Cl	–	6.34
c1ccc2c(c1)c1cccc3ccc4cccc2c4c31	inactive	–
c1ccc2scnc2c1	–	0.678
C1OCOCO1	–	-0.112
O=C(O)c1ccccc1C(c1ccc(O)cc1)c1ccc(O)cc1	inactive	–
CCCCC(CC)CN (stereo not given)	inactive	–
C=CC(=C)CCC=C(C)C	–	5.06
Cc1cccc([N+](=O)[O-])c1C	inactive	–
O=NO	inactive	–
C=CCOC(=O)c1ccccc1C(=O)OCC=C	inactive	–
CCCCCCCCCCCCCC(=O)O	inactive	–
CC1=CC(C)(C)Nc2ccccc21	inactive	–
CC(C)=CCCC(C)CCO (stereo not given)	inactive	–
Cc1ccc(N)c([N+](=O)[O-])c1	inactive	–
ClCCCl	inactive	–
COc1ccc2nc(N)sc2c1	inactive	–
CCCCCCCCCCCCCCC1CO1 (stereo not given)	inactive	–
COCC(=O)O	inactive	–
O=C(O[C@@H]1Cc2c(O)cc(O)cc2O[C@@H]1c1cc(O)c(O)c(O)c1)c1cc(O)c(O)c(O)c1	–	-9.03
CCCN(CCC)C(=O)SCC	inactive	–
